aSyn 5UTR act: Activators via SNCA 5'UTR binding, MLPCN; alpha-synuclein 5'UTR reporter, activators screen; activity score, % (tested at 7.5 µM), hits read low; 7.1% of 300,000 active; AID 1814; in the data active means activity score below about -60%
Active calls of the source: *. Only a sample is shown.

SMILES	aSyn 5UTR act
Cc1cc(C)c2nc(N3CCCC(C(=O)NCCN4CCOCC4)C3)sc2c1 (stereo not given)	-74*
c1ccc(-c2nnc(-c3ccccn3)s2)nc1	78
Oc1c(Br)cc(Br)cc1/C=N/Nc1ccc(Cl)nn1	97
O=C(NCc1ccc2c(c1)OCO2)Nc1cccc(Cl)c1	-127*
O=C(Nc1ccc(-c2cn3ccccc3n2)cc1)c1cccs1	-129*
c1ccc(CN2CCN(c3cnc4ccccc4n3)CC2)cc1	-208*
CC(C)c1ccc(NC(=O)c2ccc3snnc3c2)cc1	-117*
Cc1cc(NCCCN2CCOCC2)n2ncc(-c3ccccc3)c2n1	-95*
Cc1cc(N2CCOCC2)nc2ccc(Cl)cc12	-111*
CC(=O)c1cc2c(cc1NC(=O)CSc1nc3ccccc3o1)OCO2	-154*
COc1ccc(C(=S)Nc2ccc(N(C)C)cc2)cc1	-99*
O=C(Cc1ccccc1F)Nc1ccc(SC(F)F)cc1	-137*
O=C(CSc1nc2ccccc2o1)NCc1ccc2c(c1)OCO2	-79*
Cc1oc(-c2ccc(-c3ccccc3)cc2)nc1CN(C)C1CCOC1 (stereo not given)	-113*
O=C(Nc1ccc(N2CCOCC2)c([N+](=O)[O-])c1)c1ccco1	-73*
N#C/C(=C/c1cccs1)c1ccccn1	-117*
CN(C)/C=N/c1nc2ccc3c(c2s1)CCCC3	-138*
CSc1ccccc1OCc1cc(C(=O)N(C)Cc2nonc2C)no1	-119*
CCC1=Nc2cc(C(=O)NCC3CCCO3)ccc2Sc2ccc(Cl)cc21 (stereo not given)	-74*
NC(=O)C1(N2CCCCC2)CCN(C2CC(=O)NC2=O)CC1 (stereo not given)	-86*
O=C(CC1COc2ccccc2O1)NC1CCCCC1 (stereo not given)	-67*
Cc1ccc(C(=O)Nc2ccc(Nc3ccccc3)cc2)cc1C	-62*
CCCOC1CCCN(C(=O)c2cc(COc3ccc(F)c(F)c3)on2)C1 (stereo not given)	-118*
NC(=O)CSc1nc2sc(-c3ccccc3)cc2c(=O)n1N	-64*
Cc1cccc(C(=O)Oc2ccc(/C=N/O)cc2)c1	-72*
SMILES	aSyn 5UTR act
CCOC(=O)Nc1nc(-c2ccccc2)c(C(=O)c2ccc(Cl)cc2)s1	114
COC(=O)c1ccc(NC(=O)CN(c2ccc(OC)cc2)S(C)(=O)=O)cc1	-176*
CS/C(N)=N/N=C/c1cc(C)ccc1O	-94*
Brc1ccc(Nc2nc(-c3cccnc3)cs2)cc1	-161*
Cc1ccccc1NC(=O)Nc1nc2ccc(S(C)(=O)=O)cc2s1	-85*
C#CCN(C)CCCOc1ccc(Cl)cc1Cl	-79*
COc1nc(N/N=C/c2ccc(-c3ccccc3[N+](=O)[O-])o2)nc(N2CCOCC2)n1	-105*
Cc1cccc(/C(N)=N/OC(=O)CCCc2ccccc2)c1	-89*
C/C(N)=C(/C#N)C(=O)CSc1nnnn1-c1ccc(C)cc1	-90*
N#C/C(=C\c1cccnc1)c1nc2c(s1)CCCC2	-141*
CCc1ccc(Nc2ncccc2C#N)cc1	-68*
CCOC(=O)c1csc(NC(=O)c2ccc3c(c2)OCCO3)n1	-79*
CCOC(=O)c1oc2ccccc2c1NC(=O)COc1ccc(F)cc1	61
N/C(=N\OC(=O)c1ccc2ccccc2c1)c1ccccc1Cl	-140*
CCn1c(SCC(=O)c2ccc(Cl)cc2)nnc1C(C)C	-76*
COc1ccc2cc(-c3csc(-c4cccnc4)n3)ccc2c1	-251*
OCCCN=c1cc(-c2ccccc2)oc2ccc(Cl)cc12	-440*
COc1ccc2nc(Cl)c(/C=N/Nc3ccccn3)cc2c1	-88*
O=C(Nc1ccc2c(c1)OCO2)c1ccc(Cl)s1	-194*
Cc1ccc(NC(=O)c2cnccn2)cc1C	-72*
O=C(Cc1ccc(Cl)cc1)NCc1ccccc1Cl	-66*
C=CCN(C(=O)C1=NN(C2CCS(=O)(=O)C2)C(=O)CC1)c1nc(-c2ccc([N+](=O)[O-])cc2)cs1 (stereo not given)	-135*
C/C(=N\NC(=O)c1ccccc1)c1ccccc1F	-88*
CCC(=O)c1cn(CC(=O)NCc2ccco2)c2ccccc12	-65*
O=C(Nc1nc2cc3c(cc2s1)OCO3)C1CC1	-161*
SMILES	aSyn 5UTR act
COc1cccc(NC(=S)N2CCC(c3ccc(C)cc3)C2)c1 (stereo not given)	-66*
COc1cc(/C=N/NC(=O)c2cccs2)ccc1OCc1ccccc1	-105*
COc1ccc(N/C=C/C(=O)c2ccc(Cl)cc2)cc1	-105*
COC(=O)c1c(NC(=O)/C=C/c2ccco2)sc2c1CCC2	-143*
COc1cc(C)c(C(=O)CC(=O)c2c(C)cc(OC)cc2C)c(C)c1	72
CC(=O)n1c2ccccc2c2nc3ccccc3nc21	-98*
N/C(=N\NC(=O)c1cccs1)c1cc2ccccc2oc1=O	-64*
CCNc1nc(C)c2cc(Br)c(=O)n(CC)c2n1	76
CC(=O)Nc1c(C(=O)Nc2ccc3c(c2)OCO3)oc2ccccc12	-88*

High-throughput results deposited in PubChem BioAssay by Broad Institute.
